In PubChem BioAssay (NCI) one finds growth data, which are given here for nine molecules.

Molecules are shown by their SMILES. This is part of a sample that, as a whole, favours compounds with a hit. Of some 83,000 tested, about 20% had one in any assay.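 Negative percent growth values reflect cell death: -40 means 40% of the cells present at the start died, and -100 means all died.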 Unmarked numbers belong to inactive results. Active and inactive are the calls of the source. How the source made its calls: active means growth percent below 10; inactive means the rest.

What all share (assay): NCI-60 one-dose screen, 48 h (100 = growth as untreated, 0 = no growth, -100 = all killed)
Common to all, as to details: 10 µM unless noted

Experiment [1] relates to NCI-H23 lung.
Experiment [2] deals with NCI-H226 lung.
Experiment [3] deals with HOP-62 NSCLC.
Experiment [4] deals with NCI-H460 lung.
The test system of experiment [5] is NCI-H522 lung.
Experiment [6] relates to A549/ATCC NSCLC.
Experiment [7] relates to 786-0 renal.
Experiment [8] concerns DU-145 prostate.
The test system of experiment [9] is K-562 leukemia.
Experiment [10] has as its system MALME-3M melanoma.
Experiment [11] concerns MDA-MB-231 breast.
Experiment [12] deals with RXF 393 renal.
For experiment [13], the system named is SF-268 CNS.
Experiment [14] relates to SF-295 CNS.
The test system of experiment [15] is SF-539 CNS.
For experiment [16], the system named is UACC-257 melanoma.
In experiment [17] the test system is M14 melanoma.
The test system of experiment [18] is COLO 205 colon.

For the molecule `CS(=O)(=O)c1ccc(C(=O)Nc2ccc(Cl)c(-c3ccccn3)c2)c(Cl)c1`, the growth in experiment [1] was 27.3%; in experiment [2], 16.5%; in experiment [3] it was 36%; in [4] it was -46% (active); in [5], 2.48% (active); in [6], 26%. Moreover, the growth was -41.2% (active) in experiment [7]; 24.7% in [8]; 13.8% in [9]; 42.4% in [10]; 30.2% in [11]; -52.9% (active) in [12]. For the same molecule, the growth in experiment [13] is 31.8%; in experiment [14] it was 8.89% (active); in experiment [15] it was 19.6%; in [16], 32.6%; in experiment [17], 26.8%.
`CNC(=O)c1c(NC(=O)c2cccc(C(F)(F)F)c2)sc2c1CCC(=O)C2`: the growth in experiment [1] was -1.79% (active); in [2] it was 1.92% (active); in experiment [3], 13.6%; in experiment [4], 10%; in experiment [5], -28.3% (active); in experiment [6], 13.6%. Moreover, the growth in [7] is 13.3%; in [18], -31.7% (active); in experiment [8], 23.9%; in experiment [10], -28.9% (active); in experiment [11], -41.2% (active); in experiment [12], -18.9% (active). In addition, the growth is 21.7% in experiment [13]; -10.4% (active) in experiment [14]; -30% (active) in [15]; -11% (active) in experiment [16]; -10.9% (active) in experiment [17].
For `CC(=O)N1N=C(C2C(=O)N(C)C(=O)N(C)C2=O)CC1c1ccccc1C(=O)O` (configuration not stated), the growth in experiment [1] was 98.3%; in experiment [2], 108%; in experiment [3], 97.2%; in experiment [4], 104%; in experiment [5], 83.3%; in experiment [6], 98.4%. Further, the growth was 98.2% in experiment [7]; 108% in experiment [18]; 103% in experiment [8]; 87.5% in [9]; 104% in experiment [10]; 104% in [11]. The growth in experiment [12] was 104%; in experiment [13], 96.7%; in [14] it was 112%; in experiment [15], 104%; in experiment [16], 95.7%.
On to `C=C(C)[C@@H]1CC[C@]2(C(=O)NC(COC(=O)C(Cl)Cl)(COC(=O)C(Cl)Cl)COC(=O)C(Cl)Cl)CC[C@]3(C)[C@H](CC[C@@H]4[C@@]5(C)CC[C@H](OC(C)=O)C(C)(C)[C@@H]5CC[C@]43C)[C@@H]12`, for which the growth in [1] is 72%; in experiment [2], 84.2%; in [3], 82.7%; in experiment [4], 15.8%; in [5], 48.1%; in experiment [6], 27.7%. The growth was 37.3% in experiment [7]; 36.1% in [18]; 50.7% in experiment [8]; 25.2% in experiment [9]; 96.2% in experiment [10]; 54.1% in [11]. In addition, the growth in experiment [12] is 42.6%; in experiment [13], 58.8%; in experiment [14], 60.9%; in experiment [15] it was 76.5%; in experiment [16], 79.5%; in experiment [17], 59.9%.
Regarding `COc1ccc(C(=O)OC2C(OC3C(O)COC(O[C@H]4C[C@H]5[C@@H]6CC=C7C[C@@H](O)CC[C@]7(C)[C@H]6CC[C@]5(C)[C@H]4[C@H](C)C(=O)CCC(C)C)C3OC(N)=O)OCC(O)C2O)cc1` (some centres not stated), the growth in experiment [1] was 23.3%; in experiment [2], -1.18% (active); in experiment [3], -22.2% (active); in [4], -35.7% (active); in [5], -68.7% (active); in [6], 11.3%. The growth in [7] is -59.4% (active); in [18], -58% (active); in [8], 32.8%; in experiment [9], -45.4% (active); in experiment [10] it was -34.3% (active); in experiment [11] it was -5.1% (active). The growth in experiment [12] is -64.9% (active); in experiment [13], -14.2% (active); in [14], -67.2% (active); in experiment [15] it was -80% (active); in experiment [16] it was -63.6% (active).
As to `CCN(CC)C(=O)O/N=C(/C)c1ccccc1`, the growth in experiment [1] was 95.1%; in experiment [2], 114%; in [3] it was 110%; in experiment [4], 110%; in experiment [5] it was 92.1%; in [6] it was 96.1%. The growth in [7] was 96.6%; in experiment [18] it was 115%; in [8], 100%; in experiment [9], 102%; in experiment [10] it was 130%; in experiment [11], 91%. Further, the growth is 102% in experiment [12]; 104% in experiment [13]; 105% in experiment [14]; 88.1% in [15]; 105% in experiment [16]; 101% in experiment [17].
`Nc1c(N)c2ccccc2c2ccccc12`: the growth is 98.4% in experiment [1]; 92.2% in [2]; 95% in experiment [3]; 113% in experiment [4]; 111% in experiment [5]; 105% in experiment [6]. The growth in experiment [7] was 103%; in experiment [18], 124%; in experiment [8], 111%; in experiment [10], 110%; in experiment [11], 85.3%; in experiment [12], 109%. The growth in experiment [13] is 115%; in experiment [14], 100%; in experiment [15] it was 94.6%; in experiment [16], 106%; in [17], 113%.
Take `COc1ccc2[nH]cc(C3(c4c[nH]c5ccc(OC)cc45)C(=O)Nc4ccc(F)cc43)c2c1`: the growth is 97% in experiment [1]; 70% in experiment [2]; 83.3% in experiment [3]; 4.92% (active) in experiment [4]; 78.5% in experiment [5]; 75.3% in [6]. The growth in experiment [7] was 82.6%; in [18], 72.9%; in experiment [8], 81.2%; in experiment [9] it was -16.5% (active); in [10], 80.1%; in [11], 101%. For the same molecule, the growth in experiment [12] is 78.8%; in [13], 53.9%; in experiment [14], 56.7%; in experiment [15], 78.5%; in experiment [16] it was 94%; in [17], 86.7%.
For `C=C1C(=O)O[C@H]2[C@H]1CC/C(COC(=O)NCc1cccc(OC)c1)=C\CC[C@@]1(C)O[C@@H]21`, the growth in experiment [1] was 73.4%; in experiment [2] it was 67.3%; in experiment [3], 65.6%; in experiment [4], 55%; in experiment [5] it was -70.3% (active); in experiment [6], 50.7%. Also, the growth is -48.9% (active) in experiment [7]; -71.3% (active) in [18]; 19.7% in experiment [8]; 4.46% (active) in [9]; -26.4% (active) in experiment [10]; 64.4% in experiment [11]. For the same molecule, the growth is -57.1% (active) in experiment [12]; 58.2% in experiment [13]; 71.5% in experiment [14]; 21.4% in experiment [15]; 25.4% in experiment [16]; -7.62% (active) in experiment [17].
